An excerpt weighted towards active compounds, which were near 12% of everything screened.
JMJD2A Tudor inh = inhibitors of human JMJD2A Tudor domain | AID 504339 | O75164 | 390,000 tested, 4.4% active | AlphaScreen JMJD2A-Tudor / H3K4me3 peptide binding | Potency, µM (top dose mostly 114 µM), actives largely listed as inhibitors; note: nearly all actives have a fitted effect of over 50% in size
Target sequence (O75164 whole entry, looked up, the tested form may be a part): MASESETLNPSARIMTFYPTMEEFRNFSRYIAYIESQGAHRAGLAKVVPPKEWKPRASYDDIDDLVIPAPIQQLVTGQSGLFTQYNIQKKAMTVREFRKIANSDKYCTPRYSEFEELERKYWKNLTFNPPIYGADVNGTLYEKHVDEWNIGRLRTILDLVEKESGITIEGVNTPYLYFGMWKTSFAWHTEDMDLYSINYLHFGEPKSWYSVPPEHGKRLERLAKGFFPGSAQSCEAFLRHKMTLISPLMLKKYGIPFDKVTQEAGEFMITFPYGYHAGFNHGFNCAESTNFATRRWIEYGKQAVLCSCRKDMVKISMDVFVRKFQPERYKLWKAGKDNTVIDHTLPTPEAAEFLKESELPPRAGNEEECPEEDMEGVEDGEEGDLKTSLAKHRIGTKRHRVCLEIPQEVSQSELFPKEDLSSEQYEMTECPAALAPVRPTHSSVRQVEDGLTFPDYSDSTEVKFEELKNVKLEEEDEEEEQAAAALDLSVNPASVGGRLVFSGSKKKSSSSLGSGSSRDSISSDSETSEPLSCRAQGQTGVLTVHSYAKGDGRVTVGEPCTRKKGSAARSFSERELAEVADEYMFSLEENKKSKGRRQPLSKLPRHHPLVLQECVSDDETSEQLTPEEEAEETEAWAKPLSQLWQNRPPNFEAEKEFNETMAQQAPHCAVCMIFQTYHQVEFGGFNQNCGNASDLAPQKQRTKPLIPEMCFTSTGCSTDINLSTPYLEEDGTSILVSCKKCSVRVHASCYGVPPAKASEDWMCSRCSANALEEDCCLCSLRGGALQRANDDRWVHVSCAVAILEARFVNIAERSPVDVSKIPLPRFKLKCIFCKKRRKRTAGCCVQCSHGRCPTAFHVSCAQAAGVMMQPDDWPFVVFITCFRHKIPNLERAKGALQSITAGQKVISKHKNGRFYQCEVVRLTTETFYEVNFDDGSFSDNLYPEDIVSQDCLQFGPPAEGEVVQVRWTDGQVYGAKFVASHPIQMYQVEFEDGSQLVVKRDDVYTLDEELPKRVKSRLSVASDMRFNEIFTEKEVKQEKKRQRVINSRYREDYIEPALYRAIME
G9a inh = inhibitors of human histone lysine methyltransferase G9a; AID 504332; 350,000 tested, 8.8% active; G9a H3K9 monomethylation, AlphaScreen, 2 h; Potency, µM (top dose mostly 102 µM), most hits filed as inhibitors; note: nearly all actives have a fitted effect of over 75% in size
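G9a (20 nM) preincubated 15 min RT with compounds, then 500 nM biotinylated H3K9 peptide and 20 uM SAM added; 2 h RT reaction. Monomethyl-H3K9 product detected by AlphaScreen with anti-H3K9me1 antibody, streptavidin donor and anti-rabbit IgG acceptor beads.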
L3MBTL1 inh = inhibitors of human L3MBTL1; Q9Y468; Potency, µM (series often up to 57.1 µM), usual class: inhibitors; AlphaScreen L3MBTL1–H3K9me1 peptide binding; 230,000 tested, 0.66% active; note: nearly all actives have a fitted effect of over 60% in size
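L3MBTL1 (50 nM) pre-complexed 30 min with biotinylated H3(1-15)K9me1 peptide (75 nM), then compounds added for 30 min at room temperature; AlphaScreen streptavidin donor/nickel chelate acceptor beads (10 ug/mL final) read after 30 min dark incubation.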
HP1b chromo inh = blocks HP1-beta chromodomain binding to methylated histone tails; P83916; AlphaScreen HP1-beta / biotin-H3K9me3 peptide binding; Potency, µM (doses to about 114 µM), most hits filed as inhibitors; 390,000 tested, 0.56% active; AID 540317; note: nearly all actives have a fitted effect of over 70% in size
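Compound inhibition of the preformed complex between 50 nM HP1-beta and 50 nM biotinylated H3K9me3 peptide was read by AlphaScreen. Buffer was PBS pH 7.4 with 0.01% Tween-20. Incubations ran 30 min at room temperature, with 10 ug/mL donor/acceptor beads.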
Sfp inh = inhibitors of Bacillus subtilis Sfp phosphopantetheinyl transferase; Potency, µM, actives largely listed as inhibitors; Q9F4F7; Biochemical Sfp PPTase activity, qHTS; 310,000 tested, 3.5% active;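 note: the enzyme is Sfp with the accession as filed and its product quenches rhodamine fluorescence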
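After 15 min at room temperature with compound, 15 nM Sfp received 5 uM rhodamine-CoA plus 12.5 uM BHQ-2-ybbR (50 mM Hepes pH 7.6, 10 mM MgCl2). Rate came from the fluorescence difference over 30 min, ex 525/em 598 nm.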
BAZ2B inh = BAZ2B (human) inhibition. AlphaScreen BAZ2B-H3K14Ac peptide displacement. Potency, µM (highest dose often 114 µM), usual class: inhibitors. 360,000 tested, 4.4% active; note: nearly all actives have a fitted effect of over 60% in size
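Protein-peptide AlphaScreen: BAZ2B 50 nM, b-H3K14Ac 50 nM, 1x PBS pH 7.4 + 0.01% Tween-20. Preincubation 30 min RT; cpd 30 min RT (top 110 uM); beads 20 min RT, light-protected.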
Numbers stand for hits; – = inactive; ? = inconclusive; · = no result shown; [ ] = another dose, or the depositor's remark. Calls come from the whole dose curve; as a rule, active = well fitted curve in the direction sought with a large enough effect; inconclusive = small, poorly fitted or top-dose-only effect, or another doubt; inactive = no such curve, though single readings can be large; an effect the other way counts as inactive or inconclusive.

SMILES	JMJD2A Tudor inh	G9a inh	L3MBTL1 inh	HP1b chromo inh	Sfp inh	BAZ2B inh
O=C(Cc1nn[nH]n1)c1ccccc1O	44.7µM	–	–	–	–	–
CC1=Nn2c(nnc2C2CCCCC2)SC1	–	–	–	–	79µM	–
Cc1ccc(C(C)C)cc1OCC(=O)NNC(=O)Nc1ccccc1	–	79µM	·	–	–	–
C[N+]1(CC(=O)OCCCc2ccccc2)CCOCC1	50µM	71µM	–	–	–	45µM
O=C1CC(=O)N(CCNc2ncc(C(F)(F)F)cc2Cl)C(=O)N1	–	–	–	–	–	–
c1ccc(-c2ccc(SCc3cccnc3)nn2)nc1	?	–	·	–	–	3.16µM
COc1ccc(N(C(=O)c2ccco2)C(C(=O)NC2CCCC2)c2cccs2)cc1 (stereo not drawn)	–	–	–	–	–	–
Nc1cc2c(cc1C(=O)c1cccc(Br)c1)OCCO2	44.7µM	17.8µM	?	?	–	35.5µM
CC(C)N1CCN(Cc2cccc(-c3ccco3)c2)CC1CCO (stereo not drawn)	–	25µM	?	–	–	–
Cc1ccc(S(=O)(=O)Cc2nc(-c3ccc(C(=O)NCc4ccccc4)cc3)oc2C)cc1	–	–	·	–	·	–
O=[N+]([O-])c1ccc(/C=N/n2c(C3CCCCC3)n[nH]c2=S)cc1	89µM	?	–	–	–	–
O=C(Oc1ccc(F)cc1)c1cccnc1	–	–	·	–	–	–
O=Cc1ccccc1C=O	·	?	·	·	11.2µM	·
C=CCn1c(SCC(=O)NCC(=O)OCC)nnc1-c1cccc(OC)c1	–[11.4 µM]	–[12.7 µM]	·	–	–	–
Cc1cccc(NC(=O)Cn2c(=O)n(CCCCCC(=O)NCc3ccc4c(c3)OCO4)c(=O)c3sccc32)c1	–	–	·	–	·	–
CCc1ccc2nc(NC(=O)Cn3cnc4ccccc4c3=O)sc2c1	–	?	–	–	–	–
Cc1ccc(C(=O)c2oc3ccccc3c2NC(=O)c2nc(S(C)(=O)=O)ncc2Cl)cc1F	–	–	·	–	·	–
COc1ccc(NC2CCN(C3CC(=O)N(c4ccc(F)c(Cl)c4)C3=O)CC2)cc1 (stereo not drawn)	?	?	–	?	–	45µM
Cc1ccc(C2=NCCn3c2c2ccc([N+](=O)[O-])cc2[n+]3[O-])cc1	?	–[2.33 µM]	–	–	·	?
Cc1ccc(Cc2nc3ccccc3nc2SCC(=O)Nc2ccc3c(c2)OCO3)cc1	–	–	·	–	·	–
C=CCOn1c(=O)c(-c2ccc(OC)c(OC)c2)[n+]([O-])c2ccccc21	89.1µM	8.91µM	·	–	56.2µM	–
CC(=O)CSc1ccc(-c2nc3ccccc3[nH]2)cn1	–	–[0.501 µM]	–[2.29 µM]	–	–	–
Cc1noc(C)c1C(=O)Nc1sc2c(c1C(N)=O)CCCCC2	–	?	?	–	45µM	?
O=C(O)c1ccc(N/N=C2/CCSc3ccc(F)cc32)cc1	?	50.1µM	·	–	–	?
CC(=O)c1ccc(-n2nnnc2SCC(=O)Nc2sc(C)c(C)c2C#N)cc1	?	–	?	–	50.1µM	–
SMILES	JMJD2A Tudor inh	G9a inh	L3MBTL1 inh	HP1b chromo inh	Sfp inh	BAZ2B inh
CC(C)c1ccc(S(=O)(=O)Nc2ccc(N3CCOCC3)cc2)cc1	–	?	·	–	–	44.7µM
NC(=O)c1c(NC(=S)Nc2ccc(F)cc2)sc2c1CCCC2	–	22µM	–	–	22µM	–
O=C(NC1CCCN(Cc2ccc(Cl)cc2)C1)C1CCC1 (stereo not drawn)	–	–	–	–	–	–
Cc1csc2nc(CCNS(=O)(=O)c3ccc(F)cc3)cn12	–	–	·	–	·	–
CCCCc1ccc(/C=C2\C(=O)ON=C2c2ccccc2)s1	–	–	–	–	–	–
Cc1ccc(C(CC(=O)NCC2(c3ccccc3)CCCC2)c2ccccc2)c(O)c1 (stereo not drawn)	–	–	·	–	·	–
O=C(O)CCCCCN1C(=O)/C(=C\c2ccc(-c3ccc(Cl)cc3)o2)SC1=S	32µM	?	·	40µM	6.3µM	?
O=C(O)C1CCC[C@@H]2[C@@H]3CC(CN12)[C@@H]1CCCCN1C3 (stereo partly drawn)	·	·	·	·	–	·
COc1ccc(NC(=O)C2C3C=CC4(CN(Cc5cccnc5)C(=O)C24)O3)c(OC)c1 (stereo not drawn)	–	–	·	–	–	50.1µM
Cc1cccc(NC(=S)NNC(=O)c2cccc([N+](=O)[O-])c2)c1	–	20µM	–	–	–	?
COc1ccc(Nc2c3c(nc4ccc(NC(=O)c5cc(Cl)ccc5OC)cc24)CCCC3)cc1OC	?	?	·	–	·	–
CCOC(=O)C1CCN(C(=O)Cn2cnc3sc(C)c(S(=O)(=O)N4CCC(C)CC4)c3c2=O)CC1	–	–	·	–	–	–
O=C(CC1CCOCC1)Nc1ccc(Cl)c(Cl)c1	–	40µM	–	–	–	–
